Shown are actives, neighbours in structure and some others; about 7.1% of the full set was active somewhere.
MCF10A rerep = induces DNA re-replication in MCF 10a normal breast cells; MCF 10A DNA re-replication, Hoechst nuclear intensity, 48 h; Potency, µM (top dose mostly 46.1 µM), most hits filed as activators; 350,000 tested, 2.9% active; note: nearly all actives have a fitted effect of over 50% in size
ATXN2 expr inh = ATXN2 expression inhibition; HEK-293 ATXN2-luciferase reporter, luminescence, 24 h; 360,000 tested, 0.72% active; Potency, µM (doses to about 57 µM), most hits filed as inhibitors; note: nearly all actives have a fitted effect of over 55% in size
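ATXN2-luciferase reporter cells (luciferase flanked by upstream and downstream ATXN2 gene portions) were treated 24 h at 37 °C with compounds at up to 57 uM. SteadyGlo luminescence gave expression; GF-AFC fluorescence gave viability.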
S2 tox = reduces viability in counter-screen for ATXN expression inhibitors; S2 cells (HEK-293 line with an ATXN2-luciferase reporter) viability, CellTiter-Fluor protease fluorescence, 24 h; Potency, µM (series often up to 56.7 µM), usual class: cytotoxic; 400,000 tested, 0.49% active; AID 651635; note: nearly all actives have a fitted effect of over 40% in size
SW480 rereplic = inducers of DNA re-replication in SW480 colon cancer cells | SW480 DNA re-replication, Hoechst DNA content imaging, 48 h | Potency, µM (top dose mostly 46.1 µM), usual class: activators | 340,000 tested, 1.8% active; note: nearly all actives have a fitted effect of over 55% in size
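Compounds, transferred as 23 nL by pin tool, were incubated with cells for 48 hr; DNA content per nucleus was then quantified by Hoechst staining and fluorescence plate imaging.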
IL1B secr inh = inhibitors of inflammasome signaling (IL-1 beta secretion). THP-1 LPS/ATP IL-1B secretion, AlphaLISA, 16 h; active compounds read low. activity change, % at 57.5 µM. 360,000 tested, 4.7% active. AID 743279; in the data active = activity change below about -50%; inconclusive = mostly about -30% to -49%
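THP-1 cells pretreated 1 hr with compounds (up to 57.5 uM final), then stimulated with LPS (250 ng/mL final) plus ATP (1.25 mM final); secreted IL-1B measured by AlphaLISA after 16 hr, decreased signal indicating inhibition.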
PINK1 modulator = modulators of PINK1 expression | PINK1 immunofluorescence, high-content cytometry, 24 h | Potency, µM (titrated, usually from 76.6 µM), actives largely listed as activators | 410,000 tested, 0.2% active | AID 624263; active = well fitted activation curve with a large enough effect; inconclusive = small, poorly fitted or top-dose-only effect; cell line not stated here; note: nearly all actives have a fitted effect of over 65% in size
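PINK1 protein level read as immunofluorescence by microplate cytometer in a fixed, stained stable cell line after 24 h exposure to five compound concentrations, with CCCP as control.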
Large screens that a line does not name were inactive. Unless noted, calls come from the whole dose curve; as a rule, active = well fitted curve in the direction sought with a large enough effect; inconclusive = small, poorly fitted or top-dose-only effect, or another doubt; inactive = no such curve, though single readings can be large; an effect the other way counts as inactive or inconclusive.

COc1cc2c(C#CCCO)c(-c3ccc(C#N)cc3)oc(=O)c2cc1OC	MCF10A rerep 6.51µM (no result: S2 tox)
COc1ccc(N/C=C/C(=O)c2ccc(OC)c(OC)c2)cc1	MCF10A rerep 20.6µM, S2 tox inconclusive
Cn1c(=O)c2sccc2n2c(CCC(=O)Nc3ccc(F)cc3)nnc12	none (no result: MCF10A rerep, SW480 rereplic, IL1B secr inh)
COc1ccc(NC(=O)C2CCCN2C(=O)OCc2ccccc2)cc1 (configuration not stated)	S2 tox inconclusive
COc1ccc(N(CC(=O)NCCc2ccccc2)S(=O)(=O)c2ccccc2)c(OC)c1	none (no result: MCF10A rerep, SW480 rereplic, IL1B secr inh)
CCOC(=O)N1CCN([N+]([O-])=NOc2ccc([N+](=O)[O-])cc2C#N)CC1	none (no result: MCF10A rerep, S2 tox, SW480 rereplic, IL1B secr inh, PINK1 modulator)
CCN(CC)CCCNC(=S)N1CCN(c2nc(-c3ccccc3)cs2)CC1	MCF10A rerep inconclusive, ATXN2 expr inh inconclusive, S2 tox inconclusive, SW480 rereplic inconclusive, IL1B secr inh -50.1
COc1cc(OC)cc(C(=O)NCC(=O)N2CC=C(c3ccccc3)CC2)c1	MCF10A rerep inconclusive, SW480 rereplic 7.31µM
CC(C)c1cc(C(=O)OCC(=O)NC(=O)NCc2ccco2)c(O)c(C(C)C)c1	MCF10A rerep 16.4µM, ATXN2 expr inh inconclusive, S2 tox inconclusive, IL1B secr inh -86.2
CN(Cc1ccc(Cl)cc1)C(=O)c1ccccc1SCC(=O)N1CCCC1	none
O=C(NCC1(c2ccccc2)CCCC1)c1ccccc1Br	MCF10A rerep inconclusive, S2 tox inconclusive (no result: ATXN2 expr inh)
COc1ccccc1CNC(=O)CSc1nc(=O)[nH]c2c1CCCC2	none (no result: MCF10A rerep, ATXN2 expr inh, S2 tox, SW480 rereplic, IL1B secr inh)
CC[C@H](C)[C@H](N)C(=O)O	none (no result: MCF10A rerep, SW480 rereplic, IL1B secr inh, PINK1 modulator)
CN(C)CCCNC(=O)c1ccc(Cl)c(S(=O)(=O)N2CCCCCC2)c1	none
CC1CCN(CCCNC(=O)c2coc3nc4ccccc4nc23)CC1	MCF10A rerep 14.6µM
COc1cc(/C=C(\CC(=O)O)c2nc3ccccc3s2)cc(OC)c1O	none (no result: S2 tox)
OC(c1ccccc1)(c1ccccc1)c1nccc2ccccc12	IL1B secr inh -55
O=C(Nc1ccc(N2CCN(Cc3ccccc3F)CC2)cc1)c1ccc([N+](=O)[O-])o1	MCF10A rerep 2.1µM, SW480 rereplic inconclusive, IL1B secr inh -103
COC(=O)CSc1nc2ccccc2nc1SCC(=O)OC	MCF10A rerep 23.1µM, SW480 rereplic 18.4µM
COCCN(C(=O)c1ccco1)c1nnc(-c2ccc(OC)c(OC)c2)s1	IL1B secr inh -58.6
CC(CNC(=O)CCc1cn(Cc2ccccc2Cl)c2ccccc12)c1ccccc1 (configuration not stated)	none (no result: MCF10A rerep, ATXN2 expr inh, S2 tox, SW480 rereplic, IL1B secr inh)
CC(=O)c1cccc(NC(=S)NC(=O)c2cncc(Br)c2)c1	none (no result: ATXN2 expr inh)
CC(SC1=NS(=O)(=O)c2ccccc21)C(=O)O (configuration not stated)	none (no result: MCF10A rerep, ATXN2 expr inh, S2 tox, SW480 rereplic, IL1B secr inh)
NN1C(=O)NC(c2ccccc2)(c2ccccc2)C1=O	MCF10A rerep 0.731µM
Cc1cc(C)c[n+](C2=C([O-])c3ccccc3C(=O)/C2=N\S(=O)(=O)c2cccs2)c1	MCF10A rerep inconclusive, SW480 rereplic 2.9µM
CCOC(=O)CSc1nc2c(sc(=S)n2-c2ccccc2OC)c(=O)n1-c1ccccc1OC	IL1B secr inh -64
CCN(CC)CCCNC(=O)CSc1nc(-c2ccc(OC)cc2)cc(C(F)(F)F)n1	none (no result: MCF10A rerep, SW480 rereplic, IL1B secr inh)
CCCOc1ccc(/C=N/O)cc1	none
CC1CCN(S(=O)(=O)c2ccc3c(c2)C(=NO)c2cc(S(=O)(=O)N4CCC(C)CC4)ccc2-3)CC1	MCF10A rerep 0.52µM, ATXN2 expr inh 3.5µM, S2 tox 3.2µM, SW480 rereplic inconclusive, IL1B secr inh -89
Cc1nc(S(=O)(=O)Cc2ccc(Cl)cc2)nc2c1CCC2	none

From PubChem
